Here are results for eight compounds from PubChem BioAssay (Tox21).

A number with no mark means an inactive call. Inconclusive results are not listed. The source made the active and inactive calls. Unless noted, the call rests on the fitted dose curve; in most records, active means well fitted curve in the direction sought with a large enough effect in the repeat runs; inconclusive means weak or mixed curves; inactive means no such curve, though single readings can be large; an effect the other way counts as inactive or inconclusive.

The nature of assay [1]: qHTS assay to test for compound auto fluorescence at 535 nm (green) in HEK293 cells (AID 720680). (Quantitative high-throughput screening tests each substance at several concentrations.)
Assay [2] in a line: qHTS assay to test for compound auto fluorescence at 460 nm (blue) in HEK293 cell free culture (AID 720681). Summed up: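 Blue fluorescence (Ex 405/Em 460 nm, triamterene-equivalent) was read immediately after pin transfer of compound or DMSO into medium (DMEM, 10% FBS) without cells.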
Assay [3] in a line: qHTS assay to test for compound auto fluorescence at 535 nm (green) in HEK293 cell free culture (AID 720682). Summed up: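 Steps: dispense DMEM/10% FBS into empty wells; pin in compound or DMSO; measure fluorescence at 485/535 nm. Values are fluorescein equivalents.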
Assay [4] in a line: qHTS assay to test for compound auto fluorescence at 590 nm (red) in HEK293 cell free culture (AID 720683). The method, boiled down:
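Red-channel autofluorescence of compounds in culture medium (DMEM, 10% FBS), no cells, measured at 540/590 nm. Rose Bengal sodium is the reference fluorophore for equivalence.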

A short description of assay [5]: qHTS assay to test for compound auto fluorescence at 590 nm (red) in HepG2 cell free culture (AID 720684). Summed up: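 Cell-free; medium MEM + 10% FBS; compound or DMSO added by pintool; read Ex 540/Em 590 nm; Rose Bengal sodium as red reference fluorophore.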
The nature of assay [6]: qHTS assay to test for compound auto fluorescence at 460 nm (blue) in HepG2 cell free culture (AID 720685). Summed up: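 Cell-free plates of MEM plus 10% FBS received 23 nL compound or DMSO vehicle; blue-channel (405/460 nm) intensity scored against triamterene as reference fluorophore.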
Assay [7] is described as follows: qHTS assay to test for compound auto fluorescence at 535 nm (green) in HepG2 cell free culture (AID 720686).
Assay [8] in a line: qHTS assay to test for compound auto fluorescence at 460 nm (blue) in HepG2 cells (AID 720687). The method, boiled down: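 Blue-channel autofluorescence (Ex/Em 405/460 nm, triamterene-equivalent) was measured after 1 hr compound exposure at 37 C, 5% CO2. Cells were HepG2, plated overnight at 37 C in MEM plus 10% FBS.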
In assay [9] the target is Glucocorticoid receptor (Homo sapiens) (UniProt P04150). The assay can be described thus: qHTS assay to identify small molecule agonists of the glucocorticoid receptor (GR) signaling pathway (AID 720691; active means well fitted activation curve with a large enough effect in the signal ratio in the repeat runs, not every such curve was filed as active; the % refers to the signal ratio). Summed up:
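A HeLa cervical cancer line expressing GR and a glucocorticoid response element-driven beta-lactamase gene is treated with compounds for 18 h; LiveBLAzer B/G FRET substrate is then applied and fluorescence read.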

For assay [10] the target is unchanged. The assay can be described thus: qHTS assay to identify small molecule antagonists of the glucocorticoid receptor (GR) signaling pathway (AID 720692; active means well fitted inhibition curve with a large enough effect in the signal ratio in the repeat runs, not every such curve was filed as active; the % refers to the signal ratio). Summed up:
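GRE-bla HeLa line, dex-stimulated (5 nM final). Compound exposure 18 h, 37 C. Beta-lactamase FRET read after 2 h RT substrate.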

Assay [11] in a line: qHTS assay to identify small molecule antagonists of the glucocorticoid receptor (GR) signaling pathway - cell viability counter screen (AID 720693). Further: nearly all actives have a fitted effect of over 55% in size.
Assay [12] in a line: qHTS assay for identifying genotoxic compounds that show differential cytotoxicity against isogenic chicken DT40 cell lines with known DNA damage response pathways - wild type cell line (AID 743012). Further: nearly all actives have a fitted effect of over 60% in size. Further: potency means the concentration at half of the fitted maximal effect. Summed up: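 300 wt DT40 cells/well; cpd (DMSO) pintool-transferred after ~0.5 h at 37 C/5% CO2; 40 h incubation; CellTiter-Glo added, 30 min RT; luminescence read.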
Assay [13] can be described thus: qHTS assay for identifying genotoxic compounds that show differential cytotoxicity against isogenic chicken DT40 cell lines with known DNA damage response pathways - Rad54/Ku70 mutant cell line (AID 743015). Further: nearly all actives have a fitted effect of over 60% in size.
A short description of assay [14]: qHTS assay to identify small molecule antagonists of the androgen receptor (AR) signaling pathway - cell viability counter screen (AID 743033; further: nearly all actives have a fitted effect of over 45% in size).
Assay [15] in a line: qHTS assay to identify small molecule antagonists of the androgen receptor (AR) signaling pathway using the MDA cell line - cell viability counter screen (AID 743041; further: nearly all actives have a fitted effect of over 45% in size). Summed up:
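Viability read by CellTiter-Fluor fluorescence in the same wells as the antagonist screen, added after 15.5 h of a 16 h, 37C exposure. Human breast carcinoma MDA-kb2 AR-luc cells, compounds co-dosed with agonist R1881.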

The nature of assay [16]: qHTS assay for identifying genotoxic compounds that show differential cytotoxicity against isogenic chicken DT40 cell lines with known DNA damage response pathways - Rev3 mutant cell line (AID 743014). Further: nearly all actives have a fitted effect of over 55% in size.
The target in assay [17] is Androgen receptor (Homo sapiens) (UniProt P10275). Description: qHTS assay to identify small molecule antagonists of the androgen receptor (AR) signaling pathway (AID 743035; active means well fitted inhibition curve with a large enough effect in the signal ratio in the repeat runs, not every such curve was filed as active; the % refers to the signal ratio). The method, boiled down: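 In this cell-based reporter screen, compounds were tested in concentration series against R1881-activated HEK293 cells expressing beta-lactamase under UAS control; after 16 h at 37C, FRET substrate was added and fluorescence read 2 h later.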

Assay [18] has the same target. The assay can be described thus: qHTS assay to identify small molecule agonists of the androgen receptor (AR) signaling pathway (AID 743036; active means well fitted activation curve with a large enough effect in the signal ratio in the repeat runs, with a control signal flat, not every such curve was filed as active; the % refers to the signal ratio). The method, boiled down: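 Reporter line: GeneBLAzer AR-UAS-bla-GripTite (HEK293). Steps: plate cells, 4 h rest, add compounds, 16 h at 37C, add LiveBLAzer B/G substrate, 2 h at RT, read fluorescence.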
The target is the same in assay [19]. The assay can be described thus: qHTS assay to identify small molecule agonists of the androgen receptor (AR) signaling pathway using the MDA cell line (AID 743040; further: nearly all actives have a fitted effect of over 20% in size). The method, boiled down:
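Luciferase agonist assay: 16 h compound exposure at 37C without CO2 in MDA-kb2 AR-luc cells, whose MMTV promoter responds to both AR and GR. Luminescence measured after 30 min room-temperature incubation with ONE-Glo.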

Assay [20] has the same target. The assay can be described thus: qHTS assay to identify small molecule antagonists of the androgen receptor (AR) signaling pathway using the MDA cell line (AID 743042; further: nearly all actives have a fitted effect of over 55% in size). Summed up: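 Antagonist mode: compounds plus R1881 agonist added to MDA-kb2 AR-luc cells, incubated 16 h at 37C. Luciferase reporter luminescence quantified, with multiplexed CellTiter-Fluor readout for cell viability.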
On the % scale 0 is the no-effect control and ±100 the full control effect.

Sequence of Glucocorticoid receptor (Homo sapiens) (P04150 whole entry, looked up): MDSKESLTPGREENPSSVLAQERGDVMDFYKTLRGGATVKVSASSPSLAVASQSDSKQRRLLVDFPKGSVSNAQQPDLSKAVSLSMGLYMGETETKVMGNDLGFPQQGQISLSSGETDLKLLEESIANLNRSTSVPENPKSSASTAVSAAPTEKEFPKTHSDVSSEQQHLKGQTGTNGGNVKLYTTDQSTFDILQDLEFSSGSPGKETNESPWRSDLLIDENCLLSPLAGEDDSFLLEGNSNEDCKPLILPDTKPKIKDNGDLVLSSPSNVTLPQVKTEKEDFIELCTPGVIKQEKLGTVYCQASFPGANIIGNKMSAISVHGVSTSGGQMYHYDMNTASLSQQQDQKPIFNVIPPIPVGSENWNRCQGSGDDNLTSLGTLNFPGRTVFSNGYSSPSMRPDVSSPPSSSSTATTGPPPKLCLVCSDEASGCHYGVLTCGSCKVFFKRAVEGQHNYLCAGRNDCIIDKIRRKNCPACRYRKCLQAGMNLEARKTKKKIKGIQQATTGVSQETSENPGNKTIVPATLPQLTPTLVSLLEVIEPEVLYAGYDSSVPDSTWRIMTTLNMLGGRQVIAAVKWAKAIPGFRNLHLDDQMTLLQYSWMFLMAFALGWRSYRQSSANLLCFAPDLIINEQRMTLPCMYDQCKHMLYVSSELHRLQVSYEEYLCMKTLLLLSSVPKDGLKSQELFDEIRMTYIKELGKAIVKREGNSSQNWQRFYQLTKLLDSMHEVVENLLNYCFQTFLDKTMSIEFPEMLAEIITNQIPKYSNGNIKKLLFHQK
Sequence of Androgen receptor (Homo sapiens) (P10275 whole entry, looked up): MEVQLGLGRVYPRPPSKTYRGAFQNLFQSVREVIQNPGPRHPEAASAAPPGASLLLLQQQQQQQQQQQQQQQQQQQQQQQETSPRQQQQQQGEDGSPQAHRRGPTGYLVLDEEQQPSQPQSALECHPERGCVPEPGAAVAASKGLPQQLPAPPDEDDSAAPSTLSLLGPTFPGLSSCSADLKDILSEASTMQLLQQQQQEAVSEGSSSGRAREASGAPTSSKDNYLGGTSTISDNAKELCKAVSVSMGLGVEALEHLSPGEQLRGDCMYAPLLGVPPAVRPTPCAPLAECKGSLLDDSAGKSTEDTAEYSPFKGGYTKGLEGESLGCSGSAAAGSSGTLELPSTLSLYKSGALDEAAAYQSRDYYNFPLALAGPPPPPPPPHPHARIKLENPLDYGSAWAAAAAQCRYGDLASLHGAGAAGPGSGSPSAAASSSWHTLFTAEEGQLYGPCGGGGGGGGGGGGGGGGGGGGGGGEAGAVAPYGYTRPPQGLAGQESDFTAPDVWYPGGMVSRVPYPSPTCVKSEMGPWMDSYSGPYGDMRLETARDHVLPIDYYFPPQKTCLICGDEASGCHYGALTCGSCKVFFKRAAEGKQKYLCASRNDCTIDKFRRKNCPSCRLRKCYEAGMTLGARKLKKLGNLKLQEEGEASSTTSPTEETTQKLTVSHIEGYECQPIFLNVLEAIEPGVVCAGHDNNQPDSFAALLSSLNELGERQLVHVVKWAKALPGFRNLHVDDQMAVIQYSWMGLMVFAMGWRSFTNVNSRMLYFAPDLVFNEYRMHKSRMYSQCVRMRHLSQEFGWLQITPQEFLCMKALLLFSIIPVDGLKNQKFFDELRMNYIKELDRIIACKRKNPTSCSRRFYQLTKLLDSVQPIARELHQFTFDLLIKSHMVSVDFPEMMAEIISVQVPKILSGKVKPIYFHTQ

With `O=C(O)/C=C/c1ccc(Cn2ccnc2)cc1`, the fluorescence, % of fluorescein in assay [1] was -0.0116% [at 18.6 µM]. Also, the fluorescence, % of fluorescent control in assay [2] is 0.209% [at 18.6 µM]; in assay [4], -0.0715% [at 18.6 µM]; in assay [6], -0.0401% [at 18.6 µM]; in assay [8], 0.143% [at 18.6 µM]. In addition, in [3], the activity change was 0.0066% [at 18.6 µM]. The fluorescence, % of Rose Bengal in assay [5] was -0.307% [at 18.6 µM]. For the same compound, the fluorescence, % of fluorescein control in assay [7] is -0.0119% [at 18.6 µM]. Also, the Potency result in [9], in [10], in [12], in [13] and in assay [15] was “inactive” in each case. The result in [11] and in assay [14] was inactive.

With `C=C(C)C1CC=C(C)C(O)C1` (centres undefined), the call in assay [1], in assay [3], in assay [4], in assay [5], in assay [7] and in assay [11] was inactive. Also, in [14], the compound was called inactive. For the same compound, the Potency entry in assay [2], in assay [6], in assay [8], in assay [9], in assay [12] and in [16] was “inactive” each time. Besides, the Potency result in assay [13] and in [15] was “inactive” in each case.

Consider `CCCCCCCCC=O`, for which the result in assay [1], in assay [3], in assay [4], in [5], in assay [7] and in [14] was inactive. In addition, the Potency entry in assay [2], in assay [6], in [8], in [9], in assay [10] and in assay [12] was “inactive” in each case. In addition, in [16], the Potency result was “inactive”.

In the case of `CC1=CCC2C(C1)C2(C)C` (centres undefined), the compound was classed as inactive in [1], in assay [3], in assay [4], in assay [5], in [7] and in assay [11]. Moreover, the compound was called inactive in assay [14], in [18] and in assay [20]. For the same compound, the Potency result in assay [2], in [6], in assay [8], in [9], in assay [10] and in assay [17] was “inactive” in each case. For the same compound, the Potency result in assay [19] and in [15] was “inactive” throughout.

Turning to `NC1CCN(c2cccc(Cl)n2)CC1`, the compound was called inactive in assay [1], in [3], in assay [4], in assay [5], in [7] and in [14]. Further, the outcome in assay [18] and in [20] was inactive. Further, the Potency result in assay [2], in assay [6], in [8], in assay [9], in assay [10] and in [17] was “inactive” in each case. For the same compound, the Potency result in assay [19] and in [15] was “inactive” each time.

As for `O=C(O)c1ccc[n+]([O-])c1`, the compound was classed as inactive in assay [1], in assay [3], in [4], in [5], in [7] and in [11]. In addition, the result in assay [14], in [18] and in assay [20] was inactive. Also, the Potency entry in [2], in assay [6], in assay [8], in assay [9], in assay [10] and in [12] was “inactive” each time. Besides, the Potency entry in [13], in [17], in assay [19] and in assay [15] was “inactive” throughout.

On to `COC[C@H](c1ccc(C(F)(F)F)cc1)N1CCN(C2(C)CCN(C(=O)c3c(C)ncnc3C)CC2)C[C@H]1C`, for which the compound was classed as inactive in assay [1], in [3], in assay [4], in assay [5], in assay [7] and in assay [14]. Besides, the Potency entry in assay [2], in assay [6], in assay [8], in [9], in [10] and in assay [13] was “inactive” throughout. In assay [15], the Potency entry was “inactive”. Also, the Potency in assay [12] was 29.8 µM (active).

As for `CCCCN(CCO)CCO`, the compound was called inactive in assay [1], in assay [3], in assay [4], in [5], in [7] and in assay [11]. Further, the call in assay [14] was inactive. The Potency result in assay [2], in assay [6], in assay [8], in assay [9], in [10] and in assay [12] was “inactive” throughout. Moreover, the Potency result in assay [16] and in [15] was “inactive” throughout.
